Source: PubChem BioAssay (EPA / NIEHS)
Records with an inconclusive call do not appear. Activity calls are given as the source filed them. How the source made its calls: active means hit-call score of the fitted dose curve at least 0.9, where 1 is the maximum; inconclusive means response in the unintended direction; inactive means score below 0.9.

molecular target: human Peripheral-type Benzodiazepine Receptor (PBR), TSPO (gene 706) (UniProt P30536); assay: NVS_MP_hPBR: NovaScreen (NVS) Membrane Protein Assay for human Peripheral-type Benzodiazepine Receptor (PBR) (AID 2283331);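 further: hits reduce radioligand binding relative to DMSO baseline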
In short: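 Cell-free binding to human colonic membrane preparations measured by filter-based scintillation counting after 1 h. Compounds first run at 25 uM in duplicate, then concentration series for actives; signal loss against DMSO baseline.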

human Peripheral-type Benzodiazepine Receptor (PBR), TSPO (gene 706), sequence (P30536 whole entry, looked up): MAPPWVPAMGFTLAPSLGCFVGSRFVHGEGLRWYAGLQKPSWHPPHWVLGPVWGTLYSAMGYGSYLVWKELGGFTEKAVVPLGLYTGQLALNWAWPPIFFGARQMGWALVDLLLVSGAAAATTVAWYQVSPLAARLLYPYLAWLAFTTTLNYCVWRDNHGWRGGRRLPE

Compound | AC50
CCCCNS(=O)(=O)c1ccc(C)cc1 | 7.96 µM (active)
C=CCOC(=O)c1ccc(C(=O)OCC=C)c(C(=O)OCC=C)c1 | 9.19 µM (active)
CCCCCCCOC(=O)c1ccc(O)cc1 | 2.98 µM (active)
COc1ccc(-c2coc3cc(O)cc(O)c3c2=O)cc1 | 0.293 µM (active)
CN(C)c1ccc2nc3ccc(=[N+](C)C)cc-3sc2c1 | 10.2 µM (active)
CCOC(=O)C1=NOC(c2ccccc2)(c2ccccc2)C1 | 8.19 µM (active)

molecular target: rat Peripheral-type Benzodiazepine Receptor (PBR), Tspo (gene 24230) (UniProt P16257); assay: NVS_MP_rPBR: NovaScreen (NVS) Membrane Protein Assay for rat Peripheral-type Benzodiazepine Receptor (PBR) (AID 2283335)
In short: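 Competitive displacement of specific radioligand from rat kidney membrane PBR, read by filtration and scintillation after 1 h. Compounds first tested at 25 uM in duplicate, then in concentration series; signal loss relative to DMSO.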

rat Peripheral-type Benzodiazepine Receptor (PBR), Tspo (gene 24230), sequence (P16257 whole entry, looked up): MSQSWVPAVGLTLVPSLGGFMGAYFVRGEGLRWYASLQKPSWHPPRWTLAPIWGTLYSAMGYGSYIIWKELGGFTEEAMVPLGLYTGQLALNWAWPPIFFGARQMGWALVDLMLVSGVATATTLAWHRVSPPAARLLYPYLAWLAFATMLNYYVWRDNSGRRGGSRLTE

Compound | outcome | AC50
O=c1c(O)c(-c2ccc(O)cc2O)oc2cc(O)cc(O)c12 | inactive | 
CCCCNS(=O)(=O)c1ccc(C)cc1 |  | 1.72 µM (active)
CCCCCCCOC(=O)c1ccc(O)cc1 | inactive | 
N#Cc1ccc(C(c2ccc(C#N)cc2)n2cncn2)cc1 |  | 6.92 µM (active)
Oc1ccc(/C=C/c2cc(O)cc(O)c2)cc1 | inactive | 
CCOC(=O)C1=NOC(c2ccccc2)(c2ccccc2)C1 | inactive | 
